Test results taken from the supplement of paper PMC11741263, “Chemoproteomic Profiling of C. albicans for Characterization of Anti-fungal Kinase Inhibitors” (bioRxiv, 2025).

Compound: Cc1[nH]nc2ccc(-c3cc(OC[C@@H](N)Cc4ccccc4)cnc3-c3ccoc3)cc12
Test: MIB bead binding, log2 fold change vs DMSO (log2 ratio); higher = less competition (weaker engagement)

UniProt P43063, sequence (P43063 whole entry): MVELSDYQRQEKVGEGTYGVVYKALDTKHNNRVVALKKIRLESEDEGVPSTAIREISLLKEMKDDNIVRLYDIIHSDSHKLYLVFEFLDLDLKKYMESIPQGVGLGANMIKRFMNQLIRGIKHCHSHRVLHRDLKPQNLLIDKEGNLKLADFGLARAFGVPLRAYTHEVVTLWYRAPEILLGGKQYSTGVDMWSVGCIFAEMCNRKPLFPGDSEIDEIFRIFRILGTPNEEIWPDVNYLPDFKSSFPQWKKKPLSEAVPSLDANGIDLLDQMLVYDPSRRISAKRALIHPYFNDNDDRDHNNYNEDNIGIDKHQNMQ
UniProt Q9UW13, sequence (Q9UW13 whole entry): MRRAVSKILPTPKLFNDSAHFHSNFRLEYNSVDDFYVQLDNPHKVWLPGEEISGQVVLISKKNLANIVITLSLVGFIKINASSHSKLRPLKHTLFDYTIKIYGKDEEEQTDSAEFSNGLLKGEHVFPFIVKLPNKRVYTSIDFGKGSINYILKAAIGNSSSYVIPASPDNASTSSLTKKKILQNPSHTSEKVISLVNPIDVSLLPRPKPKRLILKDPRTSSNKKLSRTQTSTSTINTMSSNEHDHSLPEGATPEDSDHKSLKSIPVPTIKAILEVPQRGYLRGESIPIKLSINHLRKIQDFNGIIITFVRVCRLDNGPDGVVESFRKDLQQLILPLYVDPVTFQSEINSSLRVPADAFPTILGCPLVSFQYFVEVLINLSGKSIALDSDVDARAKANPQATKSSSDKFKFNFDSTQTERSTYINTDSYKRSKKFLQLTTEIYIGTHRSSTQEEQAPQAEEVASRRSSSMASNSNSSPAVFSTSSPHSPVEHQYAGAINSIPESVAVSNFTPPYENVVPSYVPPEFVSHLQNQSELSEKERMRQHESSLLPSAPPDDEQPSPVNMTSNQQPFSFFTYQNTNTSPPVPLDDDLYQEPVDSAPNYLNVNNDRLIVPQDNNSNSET
UniProt P36507, sequence (P36507 whole entry, looked up): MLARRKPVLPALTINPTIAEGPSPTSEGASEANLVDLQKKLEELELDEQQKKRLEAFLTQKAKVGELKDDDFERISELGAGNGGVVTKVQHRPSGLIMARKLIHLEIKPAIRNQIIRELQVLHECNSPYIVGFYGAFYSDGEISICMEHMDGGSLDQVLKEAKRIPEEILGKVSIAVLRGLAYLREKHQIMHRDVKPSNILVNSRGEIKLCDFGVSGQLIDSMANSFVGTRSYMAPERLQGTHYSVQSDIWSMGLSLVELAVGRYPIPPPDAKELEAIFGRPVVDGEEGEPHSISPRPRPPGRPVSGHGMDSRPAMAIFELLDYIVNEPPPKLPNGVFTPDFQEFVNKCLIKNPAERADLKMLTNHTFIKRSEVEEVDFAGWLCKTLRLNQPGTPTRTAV
UniProt Q59W62, sequence (Q59W62 whole entry): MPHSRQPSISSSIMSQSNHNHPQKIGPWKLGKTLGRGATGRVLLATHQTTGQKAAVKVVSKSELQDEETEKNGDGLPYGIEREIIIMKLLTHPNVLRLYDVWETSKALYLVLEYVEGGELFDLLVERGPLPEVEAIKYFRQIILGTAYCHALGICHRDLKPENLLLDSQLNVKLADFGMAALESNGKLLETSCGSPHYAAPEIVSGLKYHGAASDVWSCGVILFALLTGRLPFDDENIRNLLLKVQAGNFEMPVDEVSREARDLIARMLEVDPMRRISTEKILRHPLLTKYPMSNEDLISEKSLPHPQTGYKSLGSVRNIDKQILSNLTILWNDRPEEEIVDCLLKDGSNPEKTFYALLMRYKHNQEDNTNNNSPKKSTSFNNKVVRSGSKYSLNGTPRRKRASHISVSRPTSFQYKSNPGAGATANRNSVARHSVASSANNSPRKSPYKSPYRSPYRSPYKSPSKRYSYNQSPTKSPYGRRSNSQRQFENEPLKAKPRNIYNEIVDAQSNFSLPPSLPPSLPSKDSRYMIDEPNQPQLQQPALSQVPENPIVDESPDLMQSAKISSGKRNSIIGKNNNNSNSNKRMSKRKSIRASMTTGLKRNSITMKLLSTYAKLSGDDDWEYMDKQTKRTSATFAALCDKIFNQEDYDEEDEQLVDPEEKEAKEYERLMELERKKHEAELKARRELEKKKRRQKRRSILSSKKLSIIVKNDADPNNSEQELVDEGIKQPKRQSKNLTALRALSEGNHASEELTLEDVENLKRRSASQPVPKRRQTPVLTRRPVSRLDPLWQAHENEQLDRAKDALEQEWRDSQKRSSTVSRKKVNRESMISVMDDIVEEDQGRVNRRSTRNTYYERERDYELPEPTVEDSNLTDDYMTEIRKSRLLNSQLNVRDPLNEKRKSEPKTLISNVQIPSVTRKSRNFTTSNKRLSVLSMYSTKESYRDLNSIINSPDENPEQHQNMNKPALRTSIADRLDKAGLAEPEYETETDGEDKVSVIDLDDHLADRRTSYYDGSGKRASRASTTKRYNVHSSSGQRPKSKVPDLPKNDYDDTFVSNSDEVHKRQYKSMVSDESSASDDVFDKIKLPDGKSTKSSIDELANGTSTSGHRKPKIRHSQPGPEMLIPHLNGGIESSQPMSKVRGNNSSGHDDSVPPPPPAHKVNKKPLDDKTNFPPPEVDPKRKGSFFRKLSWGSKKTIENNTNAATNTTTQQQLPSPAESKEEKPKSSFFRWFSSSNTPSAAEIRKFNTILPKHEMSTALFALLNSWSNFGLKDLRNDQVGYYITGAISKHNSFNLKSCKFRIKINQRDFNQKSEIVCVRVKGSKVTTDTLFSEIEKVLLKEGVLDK
UniProt Q5AG71, sequence (Q5AG71 whole entry): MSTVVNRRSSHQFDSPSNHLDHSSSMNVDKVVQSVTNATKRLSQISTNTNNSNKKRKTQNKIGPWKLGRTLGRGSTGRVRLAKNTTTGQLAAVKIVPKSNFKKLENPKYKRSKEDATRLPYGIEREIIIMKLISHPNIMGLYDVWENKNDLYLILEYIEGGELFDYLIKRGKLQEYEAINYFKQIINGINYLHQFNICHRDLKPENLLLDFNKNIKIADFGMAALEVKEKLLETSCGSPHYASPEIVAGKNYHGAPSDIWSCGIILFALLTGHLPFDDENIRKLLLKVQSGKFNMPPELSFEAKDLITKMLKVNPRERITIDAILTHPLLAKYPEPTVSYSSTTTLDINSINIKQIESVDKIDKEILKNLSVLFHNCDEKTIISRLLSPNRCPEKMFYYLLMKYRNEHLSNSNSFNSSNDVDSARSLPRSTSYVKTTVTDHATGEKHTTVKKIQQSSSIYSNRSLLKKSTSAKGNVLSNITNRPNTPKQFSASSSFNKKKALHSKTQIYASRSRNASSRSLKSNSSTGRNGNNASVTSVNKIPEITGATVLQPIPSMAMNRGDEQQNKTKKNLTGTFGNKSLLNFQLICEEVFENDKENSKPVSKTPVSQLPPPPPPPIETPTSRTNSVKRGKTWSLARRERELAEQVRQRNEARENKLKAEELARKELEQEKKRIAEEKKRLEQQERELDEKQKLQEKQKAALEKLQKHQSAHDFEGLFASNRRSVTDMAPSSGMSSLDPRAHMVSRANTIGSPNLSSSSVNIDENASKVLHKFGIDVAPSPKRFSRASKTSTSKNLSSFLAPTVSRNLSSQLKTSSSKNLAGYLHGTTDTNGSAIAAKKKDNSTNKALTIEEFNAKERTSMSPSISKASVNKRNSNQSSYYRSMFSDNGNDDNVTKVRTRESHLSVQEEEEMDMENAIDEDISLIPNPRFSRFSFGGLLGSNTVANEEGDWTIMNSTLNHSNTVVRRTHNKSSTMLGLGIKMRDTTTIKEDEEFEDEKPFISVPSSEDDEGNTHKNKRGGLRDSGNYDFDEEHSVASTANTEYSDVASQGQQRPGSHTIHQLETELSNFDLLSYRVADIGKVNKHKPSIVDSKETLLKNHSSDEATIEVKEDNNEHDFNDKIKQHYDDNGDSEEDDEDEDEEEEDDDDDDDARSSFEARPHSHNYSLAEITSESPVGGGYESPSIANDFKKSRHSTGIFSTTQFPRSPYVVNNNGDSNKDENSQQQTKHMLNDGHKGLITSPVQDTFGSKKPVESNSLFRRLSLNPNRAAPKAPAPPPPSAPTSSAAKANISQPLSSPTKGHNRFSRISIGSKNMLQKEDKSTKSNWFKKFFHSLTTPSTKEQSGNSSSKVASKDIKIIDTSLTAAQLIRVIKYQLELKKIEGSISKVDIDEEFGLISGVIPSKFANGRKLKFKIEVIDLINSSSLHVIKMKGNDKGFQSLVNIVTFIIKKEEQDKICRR
UniProt O00311, sequence (O00311 whole entry, looked up): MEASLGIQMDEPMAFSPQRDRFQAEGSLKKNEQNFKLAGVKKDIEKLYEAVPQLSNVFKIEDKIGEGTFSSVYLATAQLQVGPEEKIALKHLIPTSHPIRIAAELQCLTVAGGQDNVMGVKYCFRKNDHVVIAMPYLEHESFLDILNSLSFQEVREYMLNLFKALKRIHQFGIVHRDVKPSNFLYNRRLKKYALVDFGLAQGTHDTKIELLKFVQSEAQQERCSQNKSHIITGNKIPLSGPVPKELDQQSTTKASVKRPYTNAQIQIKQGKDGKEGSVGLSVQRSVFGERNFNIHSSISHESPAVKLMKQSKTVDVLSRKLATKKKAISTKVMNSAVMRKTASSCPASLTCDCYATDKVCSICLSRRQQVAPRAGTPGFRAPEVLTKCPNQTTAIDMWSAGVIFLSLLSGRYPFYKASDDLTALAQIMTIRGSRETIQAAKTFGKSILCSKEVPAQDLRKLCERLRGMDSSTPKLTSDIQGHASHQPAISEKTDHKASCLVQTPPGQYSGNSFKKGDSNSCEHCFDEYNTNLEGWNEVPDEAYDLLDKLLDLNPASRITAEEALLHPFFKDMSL

Row | Target | MIB bead binding (log2) (0.1 µM) | MIB bead binding (log2) (1 µM) | MIB bead binding (log2) (10 µM)
1 | orf19.4518 | -0.0101 | -0.0109 | -0.0364
2 | orf19.3456 | -0.328 | -0.791 | 
3 | CMK2 | 0.0395 | 0.585 | 
4 | CDC7 (UniProt O00311) | -0.0168 | -0.237 | 
5 | CDC28 (UniProt P43063) | 0.12 | 0.127 | -0.931
6 | POM1 | -0.418 | -0.345 | -2.53
7 | CTK1 | -0.0626 | -0.159 | 
8 | CAALFM_C106360WA | -0.234 | -0.165 | 
9 | orf19.4144 | -0.0982 | -0.112 | -2.63
10 | KIN2 | -0.0805 | -0.118 | -0.154
11 | GIN4 (UniProt Q59W62) | -0.016 | -0.162 | -0.625
12 | HST7 | 0.106 | -0.0777 | -1.68
13 | MCK1 | -0.0754 | 0.0618 | -1.02
14 | MKK2 (UniProt P36507) | 0.148 | -0.183 | -1.11
15 | HSL1 (UniProt Q5AG71) | 0.351 | 0.197 | -0.67
16 | IKS1 | -0.323 | -0.0927 | 
17 | ENV7 | -0.351 | 0.16 | -1.89
18 | NIK1 (UniProt Q5A599) | -0.731 | 0.254 | 
19 | HRK1 | -0.0934 | 0.0301 | -0.517
20 | CKA1 | -0.241 | 0.0806 | -2.47
21 | CKA2 | 0.0997 | 0.026 | -1.17
22 | YPK1 | -0.0854 | -0.539 | -1.48
23 | YAK1 | -0.229 | -0.0276 | -2.8
24 | AKL1 | -0.106 | -1.01 | -5.4
25 | RTK1 | 0.0613 | 0.118 | -1.04
26 | CMK1 | 0.142 | 0.154 | -0.566
27 | RIM8 (UniProt Q9UW13) | -0.206 | -0.122 | -2.22
28 | orf19.4575 | -0.428 | -0.272 | -2.61
29 | SSK2 | -0.564 | -0.847 | -2.24
